The list is not random: actives were taken first. Their share in the collection is about 3.6%.
Pf apPOL inh = Pf-apPOL DNA polymerase inhibition; hit rate 0.25% among 210,000; Recombinant Pf-apPOL, molecular beacon fluorescence, 1.5 h; inhibition, % at 10 µM; AID 1794808
mHTT-CaM PPI inh = inhibitors of human mutant huntingtin-calmodulin interaction; AID 1671202; inhibition, % at 15 µM; AlphaScreen His-mHTT/GST-CaM binding, luminescence; hit rate 3.6% among 190,000;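 further: 0% = both proteins with DMSO and 100% = one protein alone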
Numbers without * were called inactive; · = not tested or not shown. No stated cut-off is given here; in the data, active means inhibition above about 50%; inactive means the rest.

SMILES | Pf apPOL inh | mHTT-CaM PPI inh
O=C(NC1CC1)c1ccc(OCC2CCN(C(=O)c3ccc(C(F)(F)F)cc3)CC2)cc1 | -1.9 | 19.3
N#CC1=C(N)OC2=C(C(=O)CC(c3ccccc3)C2)C1c1ccc(Cl)cc1 (centres undefined) | -7.5 | -2.2
O=C1C(Nc2cccc(Cl)c2)=C(N2CCCCC2)C(=O)c2ccccc21 | 0.8 | 68.0*
O=C1CN(S(=O)(=O)c2ccc3[nH]c4c(c3c2)CCCC4)c2ccccc2N1 | 4.9 | 73.6*
Cc1cc(N2CCN(C)CC2)nc2ccc(NC(=O)/C=C/c3cccs3)cc12 | -0.3 | 76.0*
COc1cc(CN2CCCC2c2c(C)noc2C)ccc1OC(C)C (centres undefined) | 1.3 | -9.0
Cc1cc(C)c(OCC(O)Cn2cnc3cc(C)c(C)cc32)c(C)c1 (centres undefined) | 1.7 | 85.1*
CCN(CC)S(=O)(=O)c1cc(C(=O)O)ccc1Br | -17.1 | -7.0
O=C(Oc1ccc(Cl)cc1)c1cncc(C#Cc2ccccc2)c1 | -5.2 | ·
COc1cc(N=c2oc3c(O)cc(C(C)(C)C)cc3cc2C(N)=O)cc(OC)c1 | -8.5 | 56.4*
Cc1nc2c(C(=O)N3CCCCC3)cnn2c(C)c1Cc1ccccc1Br | -8.9 | 41.0
COCC(=O)Nc1ccc(Nc2ccc(-n3cccn3)nn2)cc1 | -1.5 | 99.2*
CCOc1cc(/C=C2\C(=O)ON=C2C)cc(Cl)c1OCc1ccc(F)cc1 | -1.0 | 93.0*
OCCCn1c(-c2ccccc2)csc1=Nc1ccccc1 | -1.3 | 51.0*
COc1cccc(C2=CC(c3ccc(OC)cc3OC)n3ncnc3N2)c1 (centres undefined) | -9.4 | 22.0
O=C(CSCc1ccccc1)Nc1cccc(-c2cn3cccnc3n2)c1 | -6.1 | 52.1*
Cc1cc(Sc2ncnc(N)c2[N+](=O)[O-])nc(C)n1 | -1.4 | -2.0
CC1=C(C(=O)Nc2ccc(C)cn2)C(c2ccc(N(C)C)cc2)C2=C(CCCC2=O)N1 (centres undefined) | -11.7 | 19.0
Cn1nc(C(=O)N2CCc3nc4cc(-c5ccccc5)[nH]n4c(=O)c3C2)c2ccccc21 | 19.0 | 49.5
CN(C)c1ccc(/C=C/C2=CC(=C/C=C3C=CC(=[N+](C)C)C=C3)/O[B-](F)(F)O2)cc1 | -55.8 | ·
CCCC(=O)Nc1ccc2c(c1)OCCO2 | 2.6 | -2.2
O=C(c1cc2c(=O)n(Cc3ccccc3)ccc2s1)N1CCCC1 | 2.0 | 10.5
CCOc1ccc(N2CCN(C(=O)c3ccc(C)cc3)C(C)C2=O)cc1 (centres undefined) | -2.7 | -2.0
O=C(c1ccccc1)N1CCCC2(CC(c3cccnc3)=CO2)C1 (centres undefined) | -9.9 | 97.0*
CCCSc1nnc2c(n1)OC(c1cccnc1)Nc1ccccc1-2 (centres undefined) | 51.9* | 0.0
SMILES | Pf apPOL inh | mHTT-CaM PPI inh
CC(C)c1ccc(-c2ccnc3c(C(=O)NCc4cccnc4)cnn23)cc1 | -7.1 | -10.2
CCS(=O)(=O)N1CCC(n2cnc3cc(F)ccc3c2=O)CC1 | -1.9 | -4.8
O=C(c1cccc(C(F)(F)F)c1)N1CCN=C1SCc1ccccc1 | -4.5 | -17.0
O=C(c1ccco1)N1CCCC(c2ccnc(Nc3ccccc3F)n2)C1 (centres undefined) | 0.7 | 56.3*
O=[N+]([O-])c1ccc2nc(/C=C/c3ccco3)[nH]c2c1 | -0.2 | 59.0*
Cc1cccc(N=Cc2cc(Cl)cc([N+](=O)[O-])c2O)c1 | -4.4 | 14.0
CC1=C(C(=O)NCCCOC(C)C)C2(CCCCC2)OC1=O | -0.8 | -6.6
COc1cccc(Nc2nc(-c3cc(C)ccc3C)cs2)c1 | -2.0 | 62.6*
CN(Cc1ccccc1F)c1cc2c(c3c1ccn3C)C1CCC2C1 (centres undefined) | -0.2 | 56.4*
CC(C)(C)n1nc2c(c1NC(=O)/C=C/c1ccccc1)CSC2 | 2.9 | 98.0*
COc1ccccc1CC(=O)Nc1ccc(OC)c(OC)c1 | -8.7 | 0.0
O=C(NCCc1cscn1)C1CCN(C(=O)c2cccc(Cl)c2)CC1 | -4.2 | -9.2
COc1ccc(-c2nc3n(n2)C(c2ccc(OC)cc2)C2=C(CCCC2=O)N3)cc1 (centres undefined) | -1.4 | 46.9
COc1ccc(-c2csc(NCc3ccccc3)n2)cc1 | · | 23.0
O=C(SCc1cccc(C(F)(F)F)c1)c1ccc(Cl)c(Cl)c1 | 2.7 | ·
CCOc1ccccc1C(=O)N1CCC(c2nc(CNC(=O)C(C)C)cs2)CC1 | -4.3 | -1.0
Cc1cc(C)c2c3c([nH]c2c1)CCC(NC(=O)C1CCCC1)C3 (centres undefined) | 1.6 | 36.3
O=C(c1nccc2ccccc12)N1CCC2(CC1)NC(=O)N(Cc1cccc(Cl)c1)C2=O | -7.9 | 24.1
CCc1ccc(OCCCC(=O)Nc2cc(OC)ccc2OC)cc1 | -6.8 | -1.9
COc1cccc(C2=CC(c3cc(Br)ccc3F)n3ncnc3N2)c1 (centres undefined) | 0.2 | 3.0
COc1cc(C(=O)N2CCOCC2)c(Br)c(OC)c1OC | -7.3 | -10.7
COc1cc(Br)c(S(=O)(=O)N2CCN(c3ccc(C)c(C)c3)CC2)cc1OC | 0.9 | 53.4*
Cc1cccc(NC(=O)N2CCCC2c2nc(-c3cccc(F)c3)no2)c1 (centres undefined) | -0.2 | -8.7
CN(C)CCNC(=O)NCC12CC3CC(C1)CC(c1ccccc1)(C3)C2 | 2.0 | 78.7*
Cc1ccc(CNC(=O)C2(C)CCC(=O)N2CCc2cccs2)cc1 (centres undefined) | 0.2 | -2.7
SMILES | Pf apPOL inh | mHTT-CaM PPI inh
COc1ccc(C2CC(c3cccc(C)c3)n3nc(N)nc3N2)cc1 (centres undefined) | -0.8 | -0.5
COc1ccc(Cl)cc1NC(=O)C1CCN(c2nccc(C)n2)CC1 | -0.4 | -7.6
CC(=O)NC1=NN(C(C)=O)C(C)(c2ccc(F)cc2)S1 (centres undefined) | 5.2 | 0.0
O=C(c1ccncc1)N1CCc2c(nc3cc(-c4ccccc4Cl)[nH]n3c2=O)C1 | 1.7 | 9.9
Cc1ccccc1OCCn1cc(C=C2C(=O)NC(=O)NC2=O)c2ccccc21 | -60.1 | 51.0*
Cc1ccc(=O)n(CCNC(=O)c2cc3ccccc3o2)n1 | -1.0 | -14.7
COc1ccccc1NC(=O)C1CC(=O)N(c2ccc3c(c2)CCN3C(=O)C2CC2)C1 (centres undefined) | -6.1 | -0.5
Nc1nc(CSc2ncccn2)nc(Nc2ccccc2)n1 | -3.5 | -1.4
Cc1ccnc(NC(=O)C(C)(C)Oc2ccc(Cl)cc2)c1 | -0.9 | -27.6
O=C(c1ccccc1Br)N1CCN(Cc2nc3ccccc3[nH]2)CC1 | -11.8 | -11.0
Cc1cc(C)cc(N2CC(C(=O)Nc3ccccc3F)CC2=O)c1 (centres undefined) | 1.2 | -3.9
Brc1ccc(-c2ccc(CNCc3ccco3)o2)cc1 | -8.6 | 91.8*
O=C1c2cccnc2C(=O)N1c1ccc(Oc2ccc(N3C(=O)c4cccnc4C3=O)cc2)cc1 | -3.2 | 99.0*
O=C(CCc1ccccc1)NC(c1ccccc1)c1ccccc1 | -1.7 | -11.0
Cc1cc(C)cc(OCC(=O)Nc2ccc(-c3nc4ncccc4o3)cc2)c1 | 0.2 | 1.0

From PubChem
